Experimental data: the supplement of paper PMC6411743
± gives the standard deviation of the averaged measurements. About 6,500 targets were measured; listed, in parts, are those with the largest changes and a random draw of the rest.

Compound: Nc1ncnc2c1ncn2[C@@H]1O[C@H](COP(=O)(O)OP(=O)(O)OP(=O)(O)O)[C@@H](O)[C@H]1O [adenosine triphosphate]
Experiment: NP40-soluble protein abundance relative to vehicle (solubility fold change) (ratio); higher = more soluble protein in presence of ATP
How it was run: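 Values are fold changes against the detergent-processed vehicle, based on vsn-normalised intensities. Jurkat crude lysate was treated at eight concentrations from 0.1 to 10 mM (10 min at room temperature, then 3 min at 37 °C), solubilised with 0.8% NP40 and benzonase, ultracentrifuged and analysed by TMT-labelled LC-MS/MS over three independent experiments.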

UniProt Q13438, sequence (Q13438 whole entry): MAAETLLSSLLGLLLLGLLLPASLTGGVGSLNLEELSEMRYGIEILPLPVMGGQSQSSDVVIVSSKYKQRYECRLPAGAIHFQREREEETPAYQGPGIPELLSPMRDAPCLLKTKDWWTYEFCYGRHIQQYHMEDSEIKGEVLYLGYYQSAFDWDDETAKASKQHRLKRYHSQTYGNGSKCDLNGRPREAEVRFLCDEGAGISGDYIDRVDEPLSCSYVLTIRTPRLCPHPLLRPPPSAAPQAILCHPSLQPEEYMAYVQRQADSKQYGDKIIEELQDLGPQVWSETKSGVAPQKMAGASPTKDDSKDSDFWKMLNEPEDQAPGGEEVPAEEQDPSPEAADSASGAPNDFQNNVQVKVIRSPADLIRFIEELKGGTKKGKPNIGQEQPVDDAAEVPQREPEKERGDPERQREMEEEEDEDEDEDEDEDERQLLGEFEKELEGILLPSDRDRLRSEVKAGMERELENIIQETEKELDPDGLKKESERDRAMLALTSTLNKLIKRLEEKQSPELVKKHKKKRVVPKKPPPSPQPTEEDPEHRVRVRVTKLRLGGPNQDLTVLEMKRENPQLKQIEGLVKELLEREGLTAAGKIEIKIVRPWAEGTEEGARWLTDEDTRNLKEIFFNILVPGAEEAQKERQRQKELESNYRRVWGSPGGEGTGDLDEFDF
UniProt Q13137, sequence (Q13137 whole entry, one chain of several): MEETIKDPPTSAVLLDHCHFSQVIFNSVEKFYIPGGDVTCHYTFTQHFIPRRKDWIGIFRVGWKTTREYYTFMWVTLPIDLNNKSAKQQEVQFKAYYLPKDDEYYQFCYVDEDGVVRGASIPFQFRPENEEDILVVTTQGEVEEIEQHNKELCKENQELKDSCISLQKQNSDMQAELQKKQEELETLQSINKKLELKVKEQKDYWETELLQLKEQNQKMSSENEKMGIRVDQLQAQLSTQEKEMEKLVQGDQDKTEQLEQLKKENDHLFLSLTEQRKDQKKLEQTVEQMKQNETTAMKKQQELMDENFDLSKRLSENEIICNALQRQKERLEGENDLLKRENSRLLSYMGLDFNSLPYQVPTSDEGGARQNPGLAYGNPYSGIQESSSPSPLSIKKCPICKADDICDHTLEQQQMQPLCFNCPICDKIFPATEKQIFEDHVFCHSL
UniProt Q14142, sequence (Q14142 whole entry): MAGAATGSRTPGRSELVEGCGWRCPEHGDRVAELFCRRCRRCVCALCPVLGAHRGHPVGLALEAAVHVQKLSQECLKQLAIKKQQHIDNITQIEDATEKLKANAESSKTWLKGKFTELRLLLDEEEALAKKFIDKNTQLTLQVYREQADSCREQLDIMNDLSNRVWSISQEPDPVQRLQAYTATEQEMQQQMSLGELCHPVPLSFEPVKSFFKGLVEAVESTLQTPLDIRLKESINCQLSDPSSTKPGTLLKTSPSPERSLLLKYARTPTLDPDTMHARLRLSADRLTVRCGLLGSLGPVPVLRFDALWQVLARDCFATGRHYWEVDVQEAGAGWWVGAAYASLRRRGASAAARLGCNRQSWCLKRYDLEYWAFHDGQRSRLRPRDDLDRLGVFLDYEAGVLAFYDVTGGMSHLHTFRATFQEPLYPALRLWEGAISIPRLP
UniProt Q86X83, sequence (Q86X83 whole entry): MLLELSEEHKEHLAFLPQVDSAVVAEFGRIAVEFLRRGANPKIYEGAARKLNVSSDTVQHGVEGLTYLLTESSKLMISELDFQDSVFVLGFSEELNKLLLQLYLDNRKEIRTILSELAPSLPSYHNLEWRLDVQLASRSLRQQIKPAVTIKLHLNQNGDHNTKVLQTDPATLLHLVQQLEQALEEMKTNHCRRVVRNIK
UniProt Q8WUY8, sequence (Q8WUY8 whole entry, one chain of several): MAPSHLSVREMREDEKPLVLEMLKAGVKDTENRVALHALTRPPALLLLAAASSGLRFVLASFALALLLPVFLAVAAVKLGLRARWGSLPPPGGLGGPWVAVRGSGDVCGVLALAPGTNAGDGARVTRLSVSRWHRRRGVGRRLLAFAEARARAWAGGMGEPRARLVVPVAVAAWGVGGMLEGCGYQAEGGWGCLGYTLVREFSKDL
UniProt Q2NKX8, sequence (Q2NKX8 whole entry): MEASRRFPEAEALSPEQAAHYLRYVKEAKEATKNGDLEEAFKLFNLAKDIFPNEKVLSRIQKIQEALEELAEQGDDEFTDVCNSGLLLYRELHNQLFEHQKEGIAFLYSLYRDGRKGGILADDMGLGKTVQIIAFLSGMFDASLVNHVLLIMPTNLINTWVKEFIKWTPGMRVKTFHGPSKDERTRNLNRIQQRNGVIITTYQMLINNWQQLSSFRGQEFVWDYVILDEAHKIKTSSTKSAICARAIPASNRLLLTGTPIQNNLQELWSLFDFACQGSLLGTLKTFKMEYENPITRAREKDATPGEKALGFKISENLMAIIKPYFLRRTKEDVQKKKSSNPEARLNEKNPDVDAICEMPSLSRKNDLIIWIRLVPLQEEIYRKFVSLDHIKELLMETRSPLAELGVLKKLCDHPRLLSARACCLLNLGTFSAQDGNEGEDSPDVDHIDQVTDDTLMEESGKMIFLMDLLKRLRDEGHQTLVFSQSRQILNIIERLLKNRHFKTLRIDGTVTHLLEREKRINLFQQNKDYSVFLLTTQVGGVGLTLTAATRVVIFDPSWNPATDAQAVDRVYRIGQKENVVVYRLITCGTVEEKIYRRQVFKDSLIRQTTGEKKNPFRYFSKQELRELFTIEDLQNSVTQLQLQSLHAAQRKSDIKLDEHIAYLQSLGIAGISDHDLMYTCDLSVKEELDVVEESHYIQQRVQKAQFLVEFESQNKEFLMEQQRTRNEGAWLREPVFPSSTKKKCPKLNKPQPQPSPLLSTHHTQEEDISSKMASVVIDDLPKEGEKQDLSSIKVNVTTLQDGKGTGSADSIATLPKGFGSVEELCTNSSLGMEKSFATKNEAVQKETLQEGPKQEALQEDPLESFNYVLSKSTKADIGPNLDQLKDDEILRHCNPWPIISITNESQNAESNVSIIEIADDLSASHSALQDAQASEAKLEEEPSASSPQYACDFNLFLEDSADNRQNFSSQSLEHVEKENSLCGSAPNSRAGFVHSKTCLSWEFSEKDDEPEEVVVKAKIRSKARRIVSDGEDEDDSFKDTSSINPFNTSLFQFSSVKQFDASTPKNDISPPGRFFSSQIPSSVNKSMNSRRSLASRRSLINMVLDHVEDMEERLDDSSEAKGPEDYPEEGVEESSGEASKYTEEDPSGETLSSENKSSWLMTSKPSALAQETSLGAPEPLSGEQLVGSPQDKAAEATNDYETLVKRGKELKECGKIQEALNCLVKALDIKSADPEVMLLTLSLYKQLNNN
UniProt Q13523, sequence (Q13523 whole entry, looked up): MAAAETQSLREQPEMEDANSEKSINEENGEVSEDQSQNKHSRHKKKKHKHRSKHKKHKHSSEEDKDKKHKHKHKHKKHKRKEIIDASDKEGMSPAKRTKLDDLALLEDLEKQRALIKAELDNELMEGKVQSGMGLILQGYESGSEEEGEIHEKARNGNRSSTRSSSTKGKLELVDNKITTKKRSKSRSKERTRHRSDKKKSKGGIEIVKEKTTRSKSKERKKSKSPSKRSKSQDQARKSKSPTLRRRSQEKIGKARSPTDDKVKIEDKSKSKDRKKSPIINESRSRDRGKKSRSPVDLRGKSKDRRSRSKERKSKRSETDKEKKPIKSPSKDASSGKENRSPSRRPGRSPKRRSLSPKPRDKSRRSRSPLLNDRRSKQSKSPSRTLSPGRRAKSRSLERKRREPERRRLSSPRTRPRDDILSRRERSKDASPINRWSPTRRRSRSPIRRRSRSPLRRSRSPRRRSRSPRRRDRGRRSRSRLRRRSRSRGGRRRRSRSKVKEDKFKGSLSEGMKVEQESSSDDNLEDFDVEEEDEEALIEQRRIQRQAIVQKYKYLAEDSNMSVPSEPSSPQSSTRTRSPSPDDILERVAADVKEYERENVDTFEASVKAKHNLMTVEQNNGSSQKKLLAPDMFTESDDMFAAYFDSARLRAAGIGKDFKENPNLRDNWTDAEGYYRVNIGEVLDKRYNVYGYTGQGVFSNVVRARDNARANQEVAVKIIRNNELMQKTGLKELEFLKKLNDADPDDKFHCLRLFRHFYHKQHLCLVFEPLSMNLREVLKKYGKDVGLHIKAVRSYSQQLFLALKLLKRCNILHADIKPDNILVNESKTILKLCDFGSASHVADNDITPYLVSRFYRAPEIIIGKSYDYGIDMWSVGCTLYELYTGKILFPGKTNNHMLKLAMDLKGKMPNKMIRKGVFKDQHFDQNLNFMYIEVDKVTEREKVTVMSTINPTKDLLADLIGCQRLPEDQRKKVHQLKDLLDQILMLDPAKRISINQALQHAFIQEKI
UniProt Q08170, sequence (Q08170 whole entry): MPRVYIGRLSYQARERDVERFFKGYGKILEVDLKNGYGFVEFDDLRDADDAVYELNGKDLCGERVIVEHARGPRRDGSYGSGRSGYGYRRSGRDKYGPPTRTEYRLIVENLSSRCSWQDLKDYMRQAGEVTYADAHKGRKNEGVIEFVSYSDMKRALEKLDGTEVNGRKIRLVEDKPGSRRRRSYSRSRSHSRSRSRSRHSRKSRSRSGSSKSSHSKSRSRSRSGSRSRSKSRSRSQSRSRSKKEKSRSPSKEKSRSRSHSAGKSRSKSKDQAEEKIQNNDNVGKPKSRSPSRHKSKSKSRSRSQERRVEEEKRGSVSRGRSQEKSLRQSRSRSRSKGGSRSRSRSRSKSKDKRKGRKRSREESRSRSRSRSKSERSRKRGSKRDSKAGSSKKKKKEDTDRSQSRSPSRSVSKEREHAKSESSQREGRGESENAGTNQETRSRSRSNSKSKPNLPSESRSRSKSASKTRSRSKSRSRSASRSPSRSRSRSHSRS
UniProt Q8NEJ9, sequence (Q8NEJ9 whole entry): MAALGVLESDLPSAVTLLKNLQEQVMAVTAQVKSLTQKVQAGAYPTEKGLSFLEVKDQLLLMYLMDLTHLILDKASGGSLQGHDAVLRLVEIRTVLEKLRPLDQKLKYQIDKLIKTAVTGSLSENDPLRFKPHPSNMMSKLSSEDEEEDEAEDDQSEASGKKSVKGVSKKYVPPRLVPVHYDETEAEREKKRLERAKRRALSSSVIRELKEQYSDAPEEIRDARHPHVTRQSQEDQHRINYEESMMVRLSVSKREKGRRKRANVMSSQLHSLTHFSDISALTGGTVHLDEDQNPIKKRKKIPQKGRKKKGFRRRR

Target	NP40-soluble protein abundance (concentration: 1mM)	NP40-soluble protein abundance (concentration: 2mM)	NP40-soluble protein abundance (concentration: 4mM)	NP40-soluble protein abundance (concentration: 6mM)	NP40-soluble protein abundance (concentration: 8mM)	NP40-soluble protein abundance (concentration: 10mM)
LARP1 (UniProt Q6PKG0)	0.939 ± 0.062	0.988 ± 0.065	1.06 ± 0.059	1.2 ± 0.069	1.22 ± 0.043	1.33 ± 0.065
PRPF4B (UniProt Q13523)	1.29 ± 0.015	1.329 ± 0.011	1.46 ± 0.018	1.6 ± 0.061	1.68 ± 0.041	1.8 ± 0.022
TOMM20 (UniProt Q15388)	0.921 ± 0.086	0.896 ± 0.044	0.903 ± 0.11	0.886 ± 0.041	0.8947 ± 0.0073	0.803 ± 0.21
UniProt Q10567|Q10567-2|Q10567-3	0.9721 ± 0.0088	0.973 ± 0.015	0.922 ± 0.022	0.964 ± 0.013	0.951 ± 0.0014	0.934 ± 0.024
TRIM14 (UniProt Q14142)	1.08 ± 0.044	1.05 ± 0.037	1.13 ± 0.088	1.1 ± 0.083	1.17 ± 0.067	1.27 ± 0.2
UniProt Q13137|Q13137-3|Q13137-4|Q13137-5|H0YBP4	0.962 ± 0.033	0.968 ± 0.032	0.9319 ± 0.0066	0.986 ± 0.03	0.941 ± 0.012	0.948 ± 0.026
UniProt Q8NB78	1.11 ± 0.064	1.09 ± 0.025	1.11 ± 0.08	0.998 ± 0.08	1.11 ± 0.035	1.09 ± 0.025
UniProt Q14155-1	1 ± 0.011	0.9849 ± 0.0056	0.97 ± 0.013	1.02 ± 0.05	0.976 ± 0.024	0.962 ± 0.034
UniProt Q13642-1|Q13642-4|Q13642-5	0.979 ± 0.17	0.968 ± 0.11	0.956 ± 0.098	0.926 ± 0.091	0.979 ± 0.12	0.983 ± 0.064
UniProt Q13761|Q13761-2	1.07 ± 0.2	1.18 ± 0.35	1.18 ± 0.3	1.19 ± 0.31	1.13 ± 0.23	1.18 ± 0.13
UniProt Q8IY17|Q8IY17-3|Q8IY17-4|Q8IY17-2	1.05 ± 0.056	1.05 ± 0.033	1.028 ± 0.0096	1.01 ± 0.051	1.04 ± 0.04	1.06 ± 0.036
UniProt Q86X83|Q86X83-2	1.01 ± 0.038	0.975 ± 0.011	0.963 ± 0.024	0.927 ± 0.022	0.956 ± 0.048	0.971 ± 0.021
UniProt Q8IUD2|X6RLX0	0.979 ± 0.037	0.985 ± 0.025	0.997 ± 0.025	1.01 ± 0.014	0.988 ± 0.027	0.997 ± 0.025
UniProt Q15036|Q15036-2	0.88 ± 0.17	0.835 ± 0.14	0.853 ± 0.15	0.808 ± 0.18	0.808 ± 0.12	0.849 ± 0.16
EFTUD2 (UniProt Q15029)	1.12 ± 0.04	1.16 ± 0.047	1.21 ± 0.047	1.26 ± 0.075	1.41 ± 0.056	1.42 ± 0.12
DCUN1D3 (UniProt Q8IWE4)	0.923 ± 0.038	0.949 ± 0.049	0.998 ± 0.035	0.92 ± 0.034	0.931 ± 0.039	0.866 ± 0.11
KIF18A (UniProt Q8NI77)	1.09 ± 0.11	0.996 ± 0.2	1.09 ± 0.035	1.06 ± 0.013	1.09 ± 0.18	1.18 ± 0.16
UniProt Q16611|Q16611-2	1.01 ± 0.036	0.985 ± 0.023	1.02 ± 0.09	1.05 ± 0.045	0.997 ± 0.077	0.993 ± 0.087
UniProt Q32P28|Q32P28-3|Q32P28-4	1.13 ± 0.023	1.15 ± 0.025	1.2 ± 0.077	1.19 ± 0.043	1.22 ± 0.051	1.198 ± 0.0094
UniProt Q8NEJ9|Q8NEJ9-2	1.11 ± 0.12	1.13 ± 0.16	1.24 ± 0.064	1.29 ± 0.14	1.32 ± 0.058	1.34 ± 0.19
UniProt Q8WUY8|M0R1E3	1.02 ± 0.085	1.049 ± 0.0036	1.13 ± 0.032	0.966 ± 0.052	1.03 ± 0.067	1.08 ± 0.013
UniProt Q641Q2|F8W7U3|Q641Q2-2	0.968 ± 0.057	0.9815 ± 0.0096	0.938 ± 0.033	0.94 ± 0.094	0.895 ± 0.05	0.896 ± 0.047
UniProt Q15906|Q15906-2	1.13 ± 0.12	1.13 ± 0.092	1.22 ± 0.12	1.27 ± 0.23	1.24 ± 0.12	1.26 ± 0.13
UniProt Q08170	1.58 ± 0.12	1.68 ± 0.08	1.66 ± 0.095	1.81 ± 0.058	1.68 ± 0.052	1.64 ± 0.073
ERCC6L (UniProt Q2NKX8)	0.999 ± 0.024	0.986 ± 0.026	0.971 ± 0.024	0.999 ± 0.033	0.966 ± 0.0079	0.978 ± 0.017
FADD (UniProt Q13158)	1.1 ± 0.14	1.05 ± 0.05	1.06 ± 0.11	1.05 ± 0.046	1.06 ± 0.13	0.969 ± 0.11
UniProt Q5T280	1.03 ± 0.085	1.08 ± 0.077	1.23 ± 0.12	1.47 ± 0.17	1.52 ± 0.21	1.83 ± 0.22
THOC5 (UniProt Q13769)	1.53 ± 0.054	1.68 ± 0.11	2.01 ± 0.17	2.23 ± 0.28	2.52 ± 0.27	2.52 ± 0.29
ZC3H12A (UniProt Q5D1E8)	0.982 ± 0.088	1.05 ± 0.089	0.988 ± 0.11	1.02 ± 0.085	1.02 ± 0.084	0.943 ± 0.11
UniProt Q13438|Q13438-7	0.953 ± 0.036	0.953 ± 0.049	0.94 ± 0.056	0.99 ± 0.069	0.939 ± 0.031	0.952 ± 0.045
